Compounds with a hit are over-represented: about 2.2% of the library has one in this group of screens.
Abeta rescue = A-beta toxicity reversal in yeast; yeast expressing A-beta42, growth rescue, OD600, 48 h; response scale: 0% DMSO, 100% iron-clioquinol control; Potency, µM (highest dose often 46.1 µM), hits mostly activators; hit rate 0.063% among 410,000; AID 1347071; note: nearly all actives have a fitted effect of over 55% in size
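Yeast growth medium received pinned compounds, then yeast cells expressing toxic A-beta were added; plates incubated at 30 C for 48 hr. Growth read as absorbance at 600 nm, normalized to DMSO and equimolar FeCl3 plus clioquinol controls.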
aSyn rescue = rescues yeast growth from alpha-synuclein toxicity; Yeast expressing alpha-synuclein, growth rescue, BacTiter-Glo, 24 h; Potency, µM (doses to about 46.1 µM), for inactives: top-dose growth rescue (activation), most hits filed as activators; hit rate 0.14% among 370,000; AID 652106; note: % of control where 0% means no effect; nearly all actives have a fitted effect of over 65% in size
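Galactose-induced alpha-syn yeast (OD600=0.02, raffinose-pregrown) + pinned cpd, 24 hr, 30 deg C; growth by BacTiter-Glo luminescence. Growth restoration scores as activation.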
Mito fusion yeast = inhibitors of mitochondrial division or activators of mitochondrial fusion; S. cerevisiae fusion-defective mutant growth rescue, CellTiterGlo 48 h; Potency, µM (series often up to 46.1 µM), for the others: top-dose growth rescue (activation), most hits filed as activators; hit rate 0.23% among 320,000; note: % of control where 0% means no effect; nearly all actives have a fitted effect of over 45% in size
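Yeast fusion mutant, YPEG (non-fermentable carbon), compound, 48 h at 37C non-permissive; CellTiterGlo added, 10 min RT, luminescence read. Rescued growth = division inhibition.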
FUS suppressor = suppressors of FUS proteinopathy in yeast. Potency, µM (highest dose often 76.6 µM), usual class: activators. hit rate 0.24% among 390,000. AID 1347120. S. cerevisiae FUS-expressing, growth rescue, OD600, 24 h;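 note: plate controls were DMSO vehicle for no effect and reference control for full effect; nearly all actives have a fitted effect of over 55% in size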
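Yeast FUS proteinopathy model; galactose-induced FUS (2%), starting OD 0.005. Cpds in dilution series, 24hr, 30C, 99% humidity. Abs 600 nm growth. Pos ctrl CP55940 (top 92uM final); neg ctrl DMSO.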
TDP-43 yeast inh = inhibitors of TDP-43 toxicity in yeast; TDP-43 expressing yeast growth rescue, BacTiter-Glo, 24 h; Potency, µM (titrated, usually from 46.1 µM), for inactives: at the top dose growth rescue (activation), actives largely listed as activators; hit rate 1.8% among 410,000; AID 652104; note: % of control where 0% means no effect; nearly all actives have a fitted effect of over 50% in size
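Growth rescue of TDP-43-toxic yeast measured as ATP luminescence (BacTiter-Glo). Cells grown to mid-log in raffinose, induced in galactose at OD600=0.02, exposed to compound 24 hr at 30 deg C.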
Starred values were filed as active, the others as inactive; i = inactive; ? = inconclusive; / = no result given; [ ] = another dose, or the depositor's remark. Calls come from the whole dose curve; as a rule, active = well fitted curve in the direction sought with a large enough effect; inconclusive = small, poorly fitted or top-dose-only effect, or another doubt; inactive = no such curve, though single readings can be large; an effect the other way counts as inactive or inconclusive. Potency is the fitted concentration of half-maximal effect.

SMILES | Abeta rescue | aSyn rescue | Mito fusion yeast | FUS suppressor | TDP-43 yeast inh
Cc1ccccc1NC(=O)c1c(C)nn(-c2ccccc2)c1Cl | i | -0.1% | 0.5% | i | ?
COc1ccc(C(=O)CC2(O)C(=O)N(Cc3ccccc3Cl)c3ccccc32)cc1 (stereo not given) | i | 30.0% | / | i | 31.6µM*
CCCCNC(=S)N1CCN(C(c2ccccc2)c2ccccc2)CC1 | i | 0.9% | ? | i | 1.0%
Cc1ccc(NC(=O)COc2ccccc2)cc1S(=O)(=O)N1CCCCCC1 | i | -3.9% | 22.1% | i | 25.9%
COc1ccc(-c2cc3ccccc3[nH]2)cc1 | i | -10.2% | 5.6% | i | 0.9%
O=C(CSc1nnc(CNC(=O)c2ccccc2)o1)NCc1ccc2c(c1)OCO2 | i | 0.1% | 0.7% | i | -10.8%
CCOc1cc(CNC(=O)C(NS(=O)(=O)c2cccs2)C(C)C)cc(OCC)c1OCC (stereo not given) | i | / | / | i | 9.0%
CCCC1(C)C(C#N)(C#N)C1(C#N)C#N | / | 14.6µM* | ? | / | /
CCOc1ccccc1NC(=S)NC(=O)c1ccco1 | ? | -5.1% | -11.0% | i | 14.1µM*
Cc1cccc(C)c1NC(=O)C(C1CC1)n1c(=O)c(-c2cc3ccccc3[nH]2)nc2ccccc21 (stereo not given) | i | ? | / | 5.62µM* | ?
O=C(CSc1nc2cc(Cl)ccc2s1)NCC1CCCO1 (stereo not given) | i | 8.0% | / | i | 20µM*
CCc1nc(SCc2cc(Cl)ccc2OC)n[nH]1 | i | 15.8µM* | 17.2% | i | ?
CC(=O)c1sc(N/N=C\c2ccc(Br)cc2)nc1C | i | 1.1% | -6.8% | i | 0.0%
COc1ccc(OCCn2cc(C=O)c3ccccc32)cc1 | i | -8.4% | 2.1% | i | 10µM*
Cc1c(-c2nc(N)nc(Nc3ccccc3)n2)oc2ccccc12 | i | ? | 14.1µM* | i | ?
O=[N+]([O-])c1ccc(NC(=S)N2CCc3ccccc3C2)cc1 | i | ? | ? | / | 25.1µM*
O=C(Nc1ccc2c(c1)C(=O)N(c1ccccc1)C2=O)C1CCCO1 (stereo not given) | i | -8.4% | -5.4% | i | 12.6µM*
CC(C)(C)c1cc(Cl)c(O)c(NC(=S)NC(=O)c2cccnc2)c1 | ? | 10.9% | 6.7% | i | 8.91µM*
CC(=O)c1cccc(NC(=O)c2nc(-c3ccccc3)n(-c3cccc(Cl)c3)n2)c1 | i | / | / | ? | 35.5µM*
CC(C)(C)c1ccc(OCCn2cc(C(=O)c3ccco3)c3ccccc32)cc1 | i | / | / | i | 7.1%
Nc1ccc2c(c1)Cc1cc(N)c(Br)cc1-2 | i | 2.5% | / | / | 19.8%
COc1cc(/C=N/Nc2nc(Nc3ccccc3)nc(N3CCOCC3)n2)ccc1OC(=O)c1ccco1 | i | 14.0% | 2.8% | ? | 20µM*
Cc1ccc(/C=C/C(=O)N2CC(C)CC(C)C2)o1 (stereo not given) | i | 7.7% | -1.8% | i | 25.1µM*
O=C(Nc1nnc(-c2ccc3c(c2)CCCC3)o1)c1c(F)cccc1F | i | -2.5% | -0.2% | i | 24.2%
CCCCn1c(=O)c2oc3ccccc3c2n(Cc2cccc(C)c2)c1=O | i | / | / | i | 10.4%
SMILES | Abeta rescue | aSyn rescue | Mito fusion yeast | FUS suppressor | TDP-43 yeast inh
Cc1cc(N/N=C/c2ccc(O)cc2O)nc(-n2nc(C)cc2C)n1 | i | -2.9% | -11.2% | i | 4.6%
COc1ccc(CC(=O)O/N=C(\N)c2ccccn2)cc1 | i | -7.2% | -7.5% | i | -5.4%
COc1cc(/C=C/C(=O)OCC(=O)NCCC2=CCCCC2)ccc1O | i | -2.5% | ? | i | -0.2%
Cc1cccc(-n2nnc(C(=O)NCc3ccc4c(c3)OCO4)c2N)c1 | i | 9.8% | 7.5% | i | 17.8µM*
COC(=O)C1=NN(C(=O)c2ccc(C)cc2)C(O)(c2ccc(Cl)cc2)C1 (stereo not given) | i | 11.2µM* | 13.1% | ? | ?
CC[C@H](C)[C@@H]1NC(=O)[C@H]([C@@H](C)CC)NC(=O)[C@@H](CC(C)C)NC(=O)[C@H](Cc2ccccc2)NC(=O)[C@H](Cc2ccccc2)NC(=O)[C@@H]2CCCN2C(=O)[C@@H]2CCCN2C(=O)[C@H](C(C)C)NC(=O)[C@H](CC(C)C)NC1=O | i | 0.4% | / | 17.8µM* | 18.7%
COc1ccc(C(=O)C=Cc2ccc3c(c2)OCO3)cc1OC | i | -1.3% | / | i | 14.1µM*
COc1ccc(NC(=O)CN(C)C(=O)CSc2ccc3c(c2)OCCO3)cc1 | i | 0.2% | 2.1% | i | -4.0%
CCS(=O)c1ccccc1C(=O)OCC(=O)Nc1cccc(S(=O)(=O)N2CCCCC2)c1 (stereo not given) | i | 2.4% | 2.1% | ? | 11.5%
Cc1ccc(-c2c3c(=O)n(C)c(=O)n(C)c3c3cnc4ccccc4n23)cc1 | i | / | / | i | -26.6%
COc1cccc(C2c3[nH]c4ccccc4c3C[C@H]3C(=O)N(c4ccccc4C(=O)N4CCC(C(=O)O)CC4)C(=O)N23)c1 (stereo not given in full) | i | 3.0% | -3.2% | 28.2µM* | 15.8%
CSc1ccc(CC2C(=O)Nc3ccccc32)cc1 (stereo not given) | i | / | / | i | 12.6µM*
C[C@]12c3[nH]c4ccc(Cl)cc4c3CCN1C(=O)[C@@H](CC(=O)NCC13CC4CC(CC(C4)C1)C3)C[C@@H]2C(=O)N1CCOCC1 | i | 10.8% | / | ? | 20.3%
CCN(CC)C(=S)SCC(=O)Nc1ccc(F)cc1 | i | 8.3% | 4.6% | i | 14.1µM*
COC(=O)c1ccc(COc2ccc(/C=N/Nc3nc(C)cc(=O)[nH]3)cc2)cc1 | i | 1.4% | 2.4% | i | -5.8%
Fc1ccc(CNC(=S)Nc2ccc(Cl)cc2)cc1 | i | 0.0% | -19.7% | i | ?
Cc1cccc(NC(=O)CSCC(=O)N(C)CCOc2ccc(Cl)cc2)c1 | i | -2.0% | -2.6% | i | 12.6µM*
Clc1cccc(CNc2ccn3nc(-c4ccc(OCCN5CCOCC5)cc4)cc3n2)c1 | i | ? | / | i | 0.0%
COc1ccccc1NC(=O)c1c(C)nn(-c2ccccc2)c1Cl | i | 0.4% | -4.5% | i | 25.1µM*
O=C(CN1CCN(S(=O)(=O)c2cccs2)CC1)NCC1CCCCC1 | i | -14.5% | -7.2% | i | 14.2%
CCCn1nc(C(=O)N2CCN(S(=O)(=O)c3ccc(C)c(C)c3)CC2)c2ccccc2c1=O | i | -40.3% | 15.7% | ? | 35.5µM*
Cc1[nH]c2ccccc2c1SCCNC(=O)c1ccccc1F | 14.1µM* | / | / | i | 14.1µM*
O=C(NCc1c(F)cccc1F)C1CCC(CNS(=O)(=O)c2cccc3cccnc23)CC1 (stereo not given) | / | / | / | i | /
